This is a sample that favours compounds with a hit; in the whole collection about 6.8% have one here.
MCF10A rereplic – A quantitative high throughput screen for small molecules that induce DNA re-replication in MCF 10a normal breast cells | Potency, µM (doses to about 46.1 µM), without a hit: top-dose activity, positive = re-replication, usual class: activators | AID 624296, 2012 | 2.9% of 350,000 active | MCF 10A DNA re-replication, Hoechst nuclear intensity, 48 h; further: % of control where 0% means no effect; nearly all actives have a fitted effect of over 50% in size
KB-3-1 cytotox – qHTS assay for MDR1-selective chemotherapeutics: Primary screen using the parental adenocarcinoma cell KB-3-1; 1.4% of 400,000 active; Potency, µM (titrated, usually from 46.1 µM), actives largely listed as cytotoxic; AID 1347075, 2019; KB-3-1 viability, CellTiter-Glo ATP luminescence, 72 h; further: on the % scale 0 is the no-effect control and ±100 the full control effect; nearly all actives have a fitted effect of over 60% in size
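KB-3-1 parental drug-naive adenocarcinoma cells in DMEM/10% FBS, incubated 72 h at 37 C with pin-transferred compounds across a concentration series. Viability by CellTiter-Glo luminescence; concentration-response curves fitted after normalization.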
KB-V1 cytotox – qHTS assay for MDR1-selective chemotherapeutics: Primary screen using the drug-selected MDR subline cells KB-V1 | Potency, µM (top dose mostly 46.1 µM), most hits filed as cytotoxic | KB-V1 MDR cells viability, CellTiter-Glo, 72 h | AID 1347076, 2019 | 3.4% of 400,000 active; further: on the % scale 0 is the no-effect control and ±100 the full control effect; nearly all actives have a fitted effect of over 60% in size
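In this primary screen, KB-V1 cells overexpressing P-gp are incubated with library compounds (lowest to highest concentration) for 72 h at 37 degrees C before a luminescent ATP viability read.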
SW480 rereplic – A quantitative high throughput screen for small molecules that induce DNA re-replication in SW480 colon adenocarcinoma cells | SW480 DNA re-replication, Hoechst DNA content imaging, 48 h | Potency, µM (doses to about 46.1 µM), for the others: at the top dose re-replication activation, actives largely listed as activators | 1.8% of 340,000 active | AID 624297, 2012; further: % of control where 0% means no effect; nearly all actives have a fitted effect of over 55% in size
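Quantitative HTS format with DMSO vehicle controls; 48 hr drug incubation at 37 C, then 40 min Hoechst staining and scanning imager measurement at 405 nm excitation.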
TSG101-PTAP inh – qHTS Assay for Iinhibitors of HIV-1 Budding by Blocking the Interaction of PTAP/TSG101; Potency, µM (doses to about 115 µM), inactives show at the highest dose activity change, negative = inhibition, actives largely listed as inhibitors; 340,000 tested, under 10 active; Fluorescence polarization, FITC-PTAP peptide / Tsg101 binding; Tumor susceptibility gene 101 protein (Homo sapiens), Q99816; active means well fitted inhibition curve with a large enough effect in the main read-out, with a control signal flat, not every such curve was filed as active; inconclusive means small, poorly fitted or top-dose-only effect, or effect the other way, or a change in a side signal; inactive means no such curve, though single readings can be large or run the other way; further: % of control where 0% means no effect
Target sequence (Q99816 whole entry, looked up): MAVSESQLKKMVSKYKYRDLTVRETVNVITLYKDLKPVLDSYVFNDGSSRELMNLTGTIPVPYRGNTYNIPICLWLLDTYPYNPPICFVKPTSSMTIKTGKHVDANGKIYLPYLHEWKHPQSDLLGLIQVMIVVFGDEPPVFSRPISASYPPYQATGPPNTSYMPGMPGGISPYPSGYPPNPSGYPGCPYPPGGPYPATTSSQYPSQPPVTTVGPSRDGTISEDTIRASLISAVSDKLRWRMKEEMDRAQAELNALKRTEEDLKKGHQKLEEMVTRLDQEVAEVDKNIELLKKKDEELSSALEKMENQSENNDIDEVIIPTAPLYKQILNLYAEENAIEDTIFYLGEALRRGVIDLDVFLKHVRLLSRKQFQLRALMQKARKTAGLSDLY
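Steps: Tsg101 binding domain dispensed (10 uM final), compounds pinned in DMSO, FITC-labeled PTAP-motif peptide added (50 nM final); after 20 min binding at room temperature, polarization measured.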
PINK1 modulator – A Quantitative High throughput Screen to Identify Chemical Modulators of PINK1 Expression | 0.2% of 410,000 active | Potency, µM (doses to about 76.6 µM), inactives show at the highest dose activation (PINK1 increase), actives largely listed as activators | PINK1 immunofluorescence, high-content cytometry, 24 h; active means well fitted activation curve with a large enough effect; inconclusive means small, poorly fitted or top-dose-only effect; cell line not stated here; further: % of control where 0% means no effect; nearly all actives have a fitted effect of over 65% in size
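Readout is PINK1 immunofluorescence, quantified alongside mitochondrial, cell and nuclear markers by laser-scanning microplate cytometry. Cells from a stable line were exposed to compound titrations (5 concentrations) for 24 hours, with CCCP controls.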
An asterisk follows results filed as active; [ ] = dose if it differs, or a comment. Unless noted, the call rests on the fitted dose curve; in most records, active means well fitted curve in the direction sought with a large enough effect; inconclusive means small, poorly fitted or top-dose-only effect, or another doubt; inactive means no such curve, though single readings can be large; an effect the other way counts as inactive or inconclusive. Potency means the concentration at half of the fitted maximal effect.

Cc1cc(C)c(/C=C/c2onc(C)c2S(=O)(=O)N2CCC(C(=O)N3CCN(c4ccccc4)CC3)CC2)c(C)c1 was read as PINK1 modulator -0.8%.
Screening Cc1ccc(C)c(C(=O)NCCN(C)C)c1 returned MCF10A rereplic inconclusive, KB-3-1 cytotox inactive, KB-V1 cytotox inactive, SW480 rereplic -8.0%, TSG101-PTAP inh -4.6% and PINK1 modulator -1.4%.
`CCOc1ccc(CCNc2ncnc3onc(-c4ccc(F)cc4)c23)cc1OCC` gave KB-3-1 cytotox inactive, KB-V1 cytotox 2.59µM* and PINK1 modulator -0.1%.
Screening O=C(Nc1cc(-c2ccccc2)nn1-c1c(Cl)cccc1Cl)c1ccc(F)cc1 returned MCF10A rereplic 14.6µM*, KB-3-1 cytotox inactive, KB-V1 cytotox inactive, SW480 rereplic 0.7%[9.22 µM], TSG101-PTAP inh -3.4% and PINK1 modulator 3.7%.
CCCc1nn(C)c(C(=O)Nc2ccc(Cl)cc2)c1Cl was read as MCF10A rereplic -1.2%, KB-3-1 cytotox inactive, KB-V1 cytotox inactive, SW480 rereplic -7.7%, TSG101-PTAP inh 1.8% and PINK1 modulator 14.1%.
Screening NS(=O)(=O)c1ccc(CCN2C(=O)/C(=C\c3ccc(Cl)cc3)SC2=S)cc1 returned MCF10A rereplic 10.3µM*, KB-3-1 cytotox inconclusive, KB-V1 cytotox 18.4µM*, SW480 rereplic inconclusive, TSG101-PTAP inh -0.1% and PINK1 modulator 6.2%.
`O=Nc1ccc(/C=C/c2ccnc3ccccc23)cc1` gave KB-3-1 cytotox inactive and KB-V1 cytotox inactive.
CCOC(=O)c1nn(-c2ccccc2)c2nc(-c3ccc(OC)cc3)c(C#N)c(=O)n12 was read as MCF10A rereplic -0.2%, KB-3-1 cytotox inconclusive, KB-V1 cytotox 23.1µM*, SW480 rereplic -5.7%, TSG101-PTAP inh -0.1% and PINK1 modulator -0.7%.
Cc1cccc(C)c1NC(=O)N1CCC(c2nc3ccccc3o2)CC1 was read as MCF10A rereplic 16.1%, KB-3-1 cytotox inactive, KB-V1 cytotox 20.6µM*, SW480 rereplic 0.8% and PINK1 modulator 4.1%[38.3 µM].
COC(=O)c1[nH]c2ccccc2c1NC(=O)CN1CCN(c2cccc(OC)c2)C(C)C1 (stereo not given) was read as MCF10A rereplic 20.4%, KB-3-1 cytotox 18.4µM*, KB-V1 cytotox inconclusive, SW480 rereplic 8.2%, TSG101-PTAP inh -4.9% and PINK1 modulator -2.1%.
OC(c1cccc(Cl)c1)c1nccc2ccccc12 (stereo not given) was read as MCF10A rereplic 4.8%, KB-3-1 cytotox inactive, KB-V1 cytotox inactive, SW480 rereplic inconclusive, TSG101-PTAP inh -6.0% and PINK1 modulator 2.9%.
Screening O=S(=O)(/C(=C/c1ccc(C(F)(F)F)cc1)c1nc2ccccc2[nH]1)c1ccccc1 returned MCF10A rereplic inconclusive, KB-3-1 cytotox 5.17µM*, KB-V1 cytotox inactive, SW480 rereplic inconclusive, TSG101-PTAP inh -1.6% and PINK1 modulator -3.9%.
Cc1nn(-c2ccccc2)c(C)c1-c1cc(C(=O)N/N=C/c2ccc(O)cc2)[nH]n1 was read as MCF10A rereplic 18.4µM*, KB-3-1 cytotox inconclusive, KB-V1 cytotox inactive, SW480 rereplic 22.5%, TSG101-PTAP inh -6.8% and PINK1 modulator 5.5%.
For COc1ccc(-c2cnnc(N/N=C/c3ccc(-c4ccc([N+](=O)[O-])cc4)o3)n2)cc1 the results were MCF10A rereplic 1.03µM*, KB-3-1 cytotox 4.61µM*, KB-V1 cytotox 18.4µM*, SW480 rereplic inconclusive, TSG101-PTAP inh 2.0% and PINK1 modulator 15.1%.
`O=C(c1ccco1)N1CCN(c2ccc([N+](=O)[O-])cc2Cl)CC1` gave MCF10A rereplic 1.8%, KB-3-1 cytotox inactive, KB-V1 cytotox inconclusive, SW480 rereplic -2.6%, TSG101-PTAP inh -5.0% and PINK1 modulator 0.8%.
COc1cc(-c2ccc(Cl)cn2)cc2c1OCCN(S(=O)(=O)C[C@]13CC[C@H](CC1=O)C3(C)C)C2 was read as PINK1 modulator -0.7%.
Screening O=C(NCc1ccccc1)c1cccc2c1C(=O)c1ccc(/C=C/c3ccccc3)cc1S2(=O)=O returned MCF10A rereplic 18.4µM*, KB-3-1 cytotox inactive, KB-V1 cytotox inactive, SW480 rereplic 23.1µM*, TSG101-PTAP inh 11.9% and PINK1 modulator 8.3%.
For CCC(=O)NC(Cc1ccccc1)c1ccc2c(c1)OCCCO2 (stereo not given) the results were MCF10A rereplic -0.1%, KB-3-1 cytotox inactive, KB-V1 cytotox 13µM*, SW480 rereplic 98.9%, TSG101-PTAP inh 1.9% and PINK1 modulator -0.4%.
For CCC1=NN(C(=O)c2ccc(Br)cc2)C(O)(c2ccc(C)cc2)C1 (stereo not given) the results were MCF10A rereplic 15.5%, KB-3-1 cytotox inactive, KB-V1 cytotox inactive, SW480 rereplic -0.9%, TSG101-PTAP inh -0.9% and PINK1 modulator 12.7%.
CCCCOC(=O)c1ccc(NC(=O)C(=O)CC(=O)c2ccc(OC)cc2)cc1 was read as MCF10A rereplic 14.6µM*, KB-3-1 cytotox inconclusive, KB-V1 cytotox inconclusive, SW480 rereplic -0.1%, TSG101-PTAP inh -4.9% and PINK1 modulator 6.7%.
COc1ccc(CNC(=O)c2cc(-c3ccncc3)nc3c(C)cc(C)cc23)cc1OC was read as MCF10A rereplic inconclusive, KB-3-1 cytotox inactive, KB-V1 cytotox 23.1µM*, SW480 rereplic -1.7%, TSG101-PTAP inh -0.7% and PINK1 modulator 4.6%.
For COc1ccc(NC(=O)c2cccnc2)c([N+](=O)[O-])c1 the results were MCF10A rereplic inconclusive, KB-3-1 cytotox 16.4µM*, KB-V1 cytotox inconclusive, SW480 rereplic 16.4µM*, TSG101-PTAP inh 0.2% and PINK1 modulator 4.2%.
Screening CC(=O)Nc1nonc1-c1nnc(SCC(=O)N(C)c2ccccc2)n1C returned KB-3-1 cytotox inactive, KB-V1 cytotox inactive and PINK1 modulator 1.3%.

Screens deposited in PubChem by National Center for Advancing Translational Sciences (NCATS).
